# Assay results published in PubChem BioAssay (Tox21).
# Several values for one entry are separate records, joined by “and”; a condition that tells them apart may be missing. Identical values can stand only once. Records with an inconclusive call do not appear. Entries that show only a call come without a potency. Some compounds were tested as several samples or in several runs, with calls that do not always agree. Activity calls are given as the source filed them. Calls come from the whole dose curve.
# Tests used:
# [1] = molecular target: Acetylcholinesterase (Homo sapiens) (UniProt P22303); experiment: Acetylcholinesterase (AChE) small molecule antagonists: colormetric cell-based qHTS assay (AID 1347395); note: nearly all actives have a fitted effect of over 30% in size; note: potency is the fitted concentration of half-maximal effect
# Procedure, shortened: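 SH-SY5Y cells; cpd 30 min 37 C; + DTNB/acetylthiocholine, 90 min 37 C; colorimetric thiocholine read; qHTS.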
# [2] = molecular target: Acetylcholinesterase (Homo sapiens) (UniProt P22303); experiment: Acetylcholinesterase (AChE) small molecule antagonists: enzyme-based qHTS assay (AID 1347397); settings: Potency: AChE enzyme activity inhibition; outcome: AChE enzyme activity inhibition; note: nearly all actives have a fitted effect of over 55% in size; note: potency is the fitted concentration of half-maximal effect
# Procedure, shortened: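 Compound or DMSO vehicle was pin-transferred onto recombinant human AChE (50 mU/mL as dispensed) and left 30 min at room temperature. Acetylthiocholine with DTNB then started the reaction, read colorimetrically 10 min later.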
# [3] = molecular target: Acetylcholinesterase (Homo sapiens) (UniProt P22303); experiment: Acetylcholinesterase (AChE) small molecule antagonists: enzyme-based qHTS assay with human liver microsomes (AID 1347399); settings: Potency: qHTS inhibition; outcome: qHTS inhibition; note: nearly all actives have a fitted effect of over 60% in size
# Procedure, shortened: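 Recombinant human AChE (50 mU/mL in the enzyme mix) and human liver microsomes (0.25 mg/mL final) were preincubated with compound and NADPH (0.25 mg/mL final) for 30 min at 37 C. Acetylthiocholine/DTNB was then added; thiocholine was read colorimetrically after 10 min at room temperature.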
# [4] = molecular target: Acetylcholinesterase (Homo sapiens) (UniProt P22303); experiment: Acetylcholinesterase (AChE) small molecule antagonists: fluorescence cell-based qHTS assay (AID 1347398); settings: Potency: AChE activity; outcome: AChE activity; note: nearly all actives have a fitted effect of over 50% in size; note: potency is the fitted concentration of half-maximal effect
# Procedure, shortened: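 Using neuroblastoma SH-SY5Y cells as the enzyme source, test chemicals are preincubated 30 min at 37 C; AChE-driven acetylthiocholine cleavage is then quantified by thiocholine-dependent Thiolite Green fluorescence after 40 min at room temperature.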
# Sequence of Acetylcholinesterase (Homo sapiens) (P22303 whole entry, looked up): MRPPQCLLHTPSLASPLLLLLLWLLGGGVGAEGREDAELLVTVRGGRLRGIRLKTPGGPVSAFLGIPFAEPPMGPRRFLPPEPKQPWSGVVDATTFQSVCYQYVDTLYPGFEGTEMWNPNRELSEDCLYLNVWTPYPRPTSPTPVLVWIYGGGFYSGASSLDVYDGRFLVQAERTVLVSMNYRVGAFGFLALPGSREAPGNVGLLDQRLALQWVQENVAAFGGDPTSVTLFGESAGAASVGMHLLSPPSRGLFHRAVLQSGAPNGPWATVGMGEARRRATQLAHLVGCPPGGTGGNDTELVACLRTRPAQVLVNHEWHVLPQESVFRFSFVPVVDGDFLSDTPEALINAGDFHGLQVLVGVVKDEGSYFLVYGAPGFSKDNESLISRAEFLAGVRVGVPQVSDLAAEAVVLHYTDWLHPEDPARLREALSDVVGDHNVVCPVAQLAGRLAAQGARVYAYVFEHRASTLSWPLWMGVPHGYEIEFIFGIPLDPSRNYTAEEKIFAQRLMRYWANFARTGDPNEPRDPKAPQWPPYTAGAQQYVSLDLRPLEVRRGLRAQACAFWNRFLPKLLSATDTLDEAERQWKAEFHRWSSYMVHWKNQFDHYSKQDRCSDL
smiles,measurement,setting,value
CNC(=S)N(C)C,Potency,[1],inactive
same,Potency,[2],63.9 µM (active) and inactive
same,Potency,[3],inactive
O=C(O)c1cccc(C(=O)O)n1,Potency,[1],inactive
same,Potency,[2],inactive
same,Potency,[3],inactive
O=C1Nc2ccc([N+](=O)[O-])cc2C1=O,Potency,[1],inactive
same,Potency,[2],inactive
same,Potency,[3],inactive
CNc1ccc([N+](=O)[O-])cc1,Potency,[1],inactive
same,Potency,[2],inactive
same,Potency,[3],inactive
O=c1[nH]c2ccccc2c(=O)n1CCCl,Potency,[1],inactive
same,Potency,[2],inactive
same,Potency,[3],inactive
NC(=NCCCCCCN=C(N)/N=C(\N)Nc1ccc(Cl)cc1)/N=C(\N)Nc1ccc(Cl)cc1,Potency,[1],56.1 µM (active) and 62.9 µM (active) and inactive
same,Potency,[4],11.1 µM (active) and 17.7 µM (active) and 16.2 µM (active)
same,Potency,[3],inactive
O=S1(=O)OC(c2ccc(O)cc2)(c2ccc(O)cc2)c2ccccc21,Potency,[1],inactive
same,Potency,[2],inactive
same,Potency,[3],inactive
N[C@@H](Cc1c[nH]c2ccc(O)cc12)C(=O)O,Potency,[1],inactive
same,Potency,[2],inactive
same,Potency,[3],inactive
Oc1ccc2cc(SSc3ccc4cc(O)ccc4c3)ccc2c1,Potency,[1],inactive
same,Potency,[2],inactive
same,Potency,[3],inactive
CCC/C=C(\C=O)CC,Potency,[1],inactive
same,Potency,[2],inactive
same,Potency,[3],inactive
Cc1oc(-c2ccccc2)nc1CCOc1cccc2c1ccn2CCC(=O)O,Potency,[1],inactive
same,Potency,[2],inactive
same,Potency,[3],inactive
NC(=O)c1ccccc1N,Potency,[1],inactive
same,Potency,[2],inactive
same,Potency,[3],inactive
CC(C)(CO)CO,Potency,[1],inactive
same,Potency,[2],inactive
same,Potency,[3],inactive
C[C@@H](O)[C@H]1C(=O)N2C(C(=O)O)=C(S[C@@H]3CN[C@H](C(=O)N(C)C)C3)[C@H](C)[C@H]12,Potency,[1],inactive
same,Potency,[4],inactive
same,Potency,[3],inactive
CCCCCCCCCCCCCC(=O)O,Potency,[1],inactive
same,Potency,[4],inactive
c1ccc(Nc2ccccc2)cc1,Potency,[1],inactive
same,Potency,[2],inactive
same,Potency,[3],inactive
O=Cc1ccccc1O,Potency,[1],inactive
same,Potency,[4],35.6 µM (active) and inactive
same,Potency,[3],inactive
CC(CCC(=O)O)(c1ccc(O)cc1)c1ccc(O)cc1,Potency,[1],inactive
same,Potency,[2],inactive
same,Potency,[3],inactive
CCN(CC)C(=O)c1cccc(C)c1,Potency,[1],inactive
same,Potency,[2],inactive
same,Potency,[3],inactive
CCC(=O)Oc1ccc(/C(CC)=C(\CC)c2ccc(OC(=O)CC)cc2)cc1,Potency,[1],inactive
same,Potency,[2],inactive
same,Potency,[3],inactive
O=C=NCCCCCCN=C=O,Potency,[1],inactive
same,Potency,[2],inactive
same,Potency,[3],inactive
NC(=O)N(O)[C@@H]1C=C[C@H](Oc2cccc(Oc3ccc(F)cc3)c2)C1,Potency,[1],inactive
same,Potency,[4],inactive
same,Potency,[3],inactive
O=C1OC(c2ccc(O)cc2)(c2ccc(O)cc2)c2ccccc21,Potency,[1],35.6 µM (active) and 24.5 µM (active)
same,Potency,[2],inactive
same,Potency,[3],inactive
Cc1ncsc1CCO,Potency,[1],inactive
same,Potency,[2],inactive
same,Potency,[3],inactive
CCC(=O)O,Potency,[1],inactive
same,Potency,[4],inactive
same,Potency,[3],inactive
Cc1ccc(C(=O)Oc2ccc(C(O)CNC(C)(C)C)cc2OC(=O)c2ccc(C)cc2)cc1 (configuration not stated),Potency,[1],inactive
same,Potency,[2],inactive
same,Potency,[3],inactive
CC(C)c1ccc(C(C)C)cc1,Potency,[1],inactive
same,Potency,[4],inactive
same,Potency,[3],inactive
COc1ccc(OC)c(C(O)CNC(=O)CN)c1 (configuration not stated),Potency,[1],inactive
same,Potency,[4],inactive
COc1cc(C(=O)OC(COCCC(C)C)CN2CCOCC2)cc(OC)c1OC (configuration not stated),Potency,[1],inactive
same,Potency,[2],inactive
same,Potency,[3],inactive
CC(C)C/C=C(\C=O)c1ccccc1,Potency,[1],inactive
same,Potency,[2],inactive
same,Potency,[3],inactive
CCOC(=O)O[C@]1(C(=O)OCCl)CC[C@H]2[C@@H]3CCC4=CC(=O)C=C[C@]4(C)[C@H]3[C@@H](O)C[C@@]21C,Potency,[1],inactive
same,Potency,[2],inactive
same,Potency,[3],inactive
CCCCCCCCCCOc1cc2c(=O)c(C(=O)OCC)c[nH]c2cc1OCC,"activity, negative = inhibition",[1],1.43% [at 10.5 µM] (inactive)
same,"activity change, negative = inhibition",[2],0.693% [at 10.5 µM] (inactive)
same,"activity change, negative = inhibition",[3],-5.96% [at 10.5 µM] (inactive)
FB(F)F,Potency,[1],inactive
same,Potency,[2],inactive
same,Potency,[3],inactive
CCc1ccccc1,Potency,[1],inactive
same,Potency,[2],inactive
same,Potency,[3],inactive
CCCCN(CCCC)CCCC,Potency,[1],inactive
same,Potency,[2],inactive
same,Potency,[3],inactive
NC(=O)N[C@@H](CCC(=O)O)C(=O)O,Potency,[1],inactive
same,Potency,[2],inactive
same,Potency,[3],inactive
CCCCCCOCCO,Potency,[1],inactive
same,Potency,[4],inactive
same,Potency,[3],inactive
OCCN1CCN(CCCN2c3ccccc3C=Cc3ccccc32)CC1,Potency,[1],inactive
same,Potency,[4],inactive
same,Potency,[3],inactive
Clc1ccc(Sc2cc(Cl)c(Cl)cc2Cl)cc1,Potency,[1],inactive
same,Potency,[4],inactive
same,Potency,[3],inactive
CC[C@@]1(O)C(=O)OCc2c1cc1n(c2=O)Cc2cc3c(CN(C)C)c(O)ccc3nc2-1,Potency,[1],inactive
same,Potency,[4],inactive
same,Potency,[3],inactive
CCCCCCCCOS(=O)(=O)O,Potency,[1],inactive
same,Potency,[4],inactive
same,Potency,[3],inactive
O=C(O[C@@H]1Cc2c(O)cc(O)cc2O[C@@H]1c1cc(O)c(O)c(O)c1)c1cc(O)c(O)c(O)c1,Potency,[1],inactive
same,Potency,[4],inactive
same,Potency,[3],inactive
c1ccc(Nc2cccc3ccccc23)cc1,Potency,[1],inactive
same,Potency,[4],inactive
same,Potency,[3],inactive
CCCCCC1CCCC(=O)O1 (configuration not stated),Potency,[1],inactive
same,Potency,[4],inactive
same,Potency,[3],inactive
O=NN(CCCl)C(=O)NC1CCCCC1,Potency,[1],inactive
same,Potency,[4],inactive
same,Potency,[3],inactive
O=c1[nH]c(=O)n([C@H]2C[C@H](O)[C@@H](CO)O2)cc1Br,Potency,[1],inactive
same,Potency,[4],inactive
same,Potency,[3],inactive
FC(F)(F)c1ccccc1Cl,Potency,[1],inactive
same,Potency,[4],inactive
same,Potency,[3],inactive
CC(=O)Oc1c(C)c(C)c2c(c1C)CC[C@@](C)(CCC[C@H](C)CCC[C@H](C)CCCC(C)C)O2,Potency,[1],inactive
same,Potency,[4],inactive
same,Potency,[3],inactive
CC(=O)Oc1ccc(C(=C2CCCCC2)c2ccc(OC(C)=O)cc2)cc1,Potency,[1],inactive
same,Potency,[4],inactive
same,Potency,[3],inactive
CCCCCCCCCCCCc1ccccc1,Potency,[1],inactive
same,Potency,[4],inactive
same,Potency,[3],inactive
CC(CN1CC(=O)NC(=O)C1)N1CC(=O)NC(=O)C1 (configuration not stated),Potency,[1],inactive
same,Potency,[4],inactive
same,Potency,[3],inactive
CC(C)S,Potency,[1],inactive
same,Potency,[4],inactive
same,Potency,[3],inactive
CCCCCCCCOc1ccc(C(=O)c2ccccc2)c(O)c1,Potency,[1],inactive
same,Potency,[4],inactive
same,Potency,[3],inactive
C/C=C/C=C/CO,Potency,[1],inactive
same,Potency,[4],inactive
same,Potency,[3],inactive
CNCCCC12CCC(c3ccccc31)c1ccccc12,Potency,[1],inactive
same,Potency,[4],inactive
same,Potency,[3],inactive
Cc1ccc2ccccc2n1,Potency,[1],inactive
same,Potency,[4],inactive
same,Potency,[3],inactive
CCOC(=O)C(=O)CCCCCCl,Potency,[1],inactive
same,Potency,[4],inactive
same,Potency,[3],inactive
CC(C)Cc1ccc(C(C)C(=O)O)cc1 (configuration not stated),Potency,[1],inactive
same,Potency,[4],inactive
same,Potency,[3],inactive
